# High-throughput results from PubChem BioAssay.
# Only some compounds are listed: those with a hit (about 0.85% of all), similar ones and a draw of the others.
# EBNA-1 inh: blocks EBNA-1 binding to DNA | EBNA-1 DNA binding, fluorescence polarization | inhibition, % at 14.8 µM | 300,000 tested, 0.34% active; in the data active = inhibition above about 28%
# Keap1 Nrf2 FP: Keap1-Nrf2 (human) interaction inhibition; Keap1 Kelch-Nrf2 peptide fluorescence polarization, 1536-well; inhibition, % at 9.4 µM; 340,000 tested, 0.15% active; in the data active = inhibition above about 12%;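 note: human Keap1 Kelch domain with fluorescein labeled Nrf2 9mer peptide probe; 0% = neutral control wells and 100% = peptide positive control; higher means more block of Keap1 binding to Nrf2 peptide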
# C-LANA FP: blocks KSHV LANA C-terminal domain binding to DNA | 340,000 tested, 0.078% active | MBP-C-LANA/FAM-LBS DNA binding, fluorescence polarization | inhibition, % at 9 µM | AID 504423;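 active = highest replicate inhibition at or above 60% at 9 µM, even if other replicates fall short; inactive = all replicates below 60% inhibition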;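 note: 0% = neutral control wells and 100% = 4 µM acridine orange control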
# ZTA counter: ZTA (EBV) inhibition in EBNA-1 counter-screen | P03206 | ZTA-DNA binding, fluorescence polarization | inhibition, % at 11 µM | 320,000 tested, 0.15% active; in the data active = inhibition above about 33%
# eLon inh: inhibitors of E. coli Lon protease; purified E. coli Lon protease, fluorescence polarization; inhibition, % at 7.94 µM; 360,000 tested, 0.42% active; in the data active = inhibition above about 13%, passing the limit was not always enough;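 note: 0% = enzyme with probe and DMSO and 100% = no enzyme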
# Target sequence (P0A9M0 whole entry, looked up): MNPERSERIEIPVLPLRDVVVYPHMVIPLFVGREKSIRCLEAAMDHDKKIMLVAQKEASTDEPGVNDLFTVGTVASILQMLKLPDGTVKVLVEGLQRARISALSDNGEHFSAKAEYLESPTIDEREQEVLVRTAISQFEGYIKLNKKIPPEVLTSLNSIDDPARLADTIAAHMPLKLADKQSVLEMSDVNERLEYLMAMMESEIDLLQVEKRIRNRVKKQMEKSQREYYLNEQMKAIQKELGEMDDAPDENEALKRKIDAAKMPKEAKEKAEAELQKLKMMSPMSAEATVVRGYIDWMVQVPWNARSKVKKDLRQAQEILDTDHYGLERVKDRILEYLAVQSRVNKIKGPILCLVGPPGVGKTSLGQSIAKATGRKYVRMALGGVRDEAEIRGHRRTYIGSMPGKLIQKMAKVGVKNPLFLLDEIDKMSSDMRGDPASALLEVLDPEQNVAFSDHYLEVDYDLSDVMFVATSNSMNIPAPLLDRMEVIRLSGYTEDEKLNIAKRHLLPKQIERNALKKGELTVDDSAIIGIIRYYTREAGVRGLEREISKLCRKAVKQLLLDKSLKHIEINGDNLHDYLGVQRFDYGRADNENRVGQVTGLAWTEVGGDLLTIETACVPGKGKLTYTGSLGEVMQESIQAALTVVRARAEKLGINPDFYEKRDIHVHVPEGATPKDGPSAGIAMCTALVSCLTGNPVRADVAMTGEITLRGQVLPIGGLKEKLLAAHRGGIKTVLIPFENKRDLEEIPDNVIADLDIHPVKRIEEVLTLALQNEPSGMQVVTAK
# E coli Lon conf: E. coli Lon inhibition confirmation | shares compounds with eLon inh | purified E. coli Lon, fluorescence polarization | inhibition, % at 7.94 µM | 1,400 tested, 31% active | AID 602230; in the data active = inhibition above about 16%;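 note: 0% = enzyme with probe and DMSO and 100% = no enzyme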
# Active calls of the source: *; x = no result shown.
SMILES,EBNA-1 inh,Keap1 Nrf2 FP,C-LANA FP,ZTA counter,eLon inh,E coli Lon conf
CCOC(=O)c1c(NC(=O)COC(=O)c2ccc(Cl)nc2)sc(C(=O)N(C)C)c1C,0,-4,-1,-7,-18,x
Cc1ccc(NC(=S)N2CCN(Cc3ccccc3)CC2)cc1,-9,1,0,1,2,x
COc1ccc(CC(=O)Nc2sc3c(c2C(N)=O)CCCC3)cc1,-12,1,2,-4,-11,x
COC(=O)C1=C(C)NC(=O)CC1c1ccccc1 (centres undefined),-2,4,1,-19,-1,x
O=C(CSc1nnc(Nc2ccccc2F)s1)c1cc2ccccc2o1,3,2,0,-5,-34,x
CCCC(CNC(C)=O)(C1=CCCCC1)c1ccccc1 (centres undefined),x,x,x,x,-5,x
COc1ccc(CN2CCN(C(=O)C3CCC(CNS(=O)(=O)c4ccccc4)CC3)CC2)c(OC)c1OC (centres undefined),1,2,2,-1,143*,-4
COc1ccc(C(=O)N/C(=C\c2cn(C)c3ccccc23)C(=O)NCCN2CCOCC2)cc1OC,3,0,0,5,-57,x
Cc1ccc(-n2cc(CNCCN3CCOC3=O)c(-c3cccc(C)c3)n2)cc1,-1,-9,-1,17,16*,-7
Cc1cc(C)c(NC(=O)C(C)N2CCCCCC2)c(C)c1 (centres undefined),5,1,1,-9,71*,-5
Cc1ccsc1C1Nc2ccc3ncccc3c2C2=C1C(=O)CC(C)(C)C2 (centres undefined),0,-3,-1,-13,22*,3
C=C(C)CNC(=O)c1ccc2nc(Cc3ccc(OC)cc3)oc2c1,-3,-4,0,-16,-2,x
COC(=O)c1ccc2c(c1)SC1=C(CCCC1=O)N2,-3,-3,2,8,35*,100*
Cn1c2nc(=O)n(-c3ccccc3)c(=O)c-2nc2c1CCCC2,x,x,x,x,123*,77*
Cc1cc2nc3s/c(=C/c4ccc(-c5ccccc5C(=O)O)o4)c(=O)n3c2cc1C,16,-8,-4,-7,-26,x
COc1ccc2c(c1)c1nc3ccccc3nc1n2Cc1ccc(OC)c(OC)c1,0,2,8,3,97*,12
O=C(C[C@H]1C/C=C\CC[C@H](Cc2ccc(F)cc2)C(=O)OC[C@H]2CCCN2C1=O)N[C@@H](CO)Cc1ccccc1,x,6,-1,x,40*,5
COc1ccc(O)c(C(=O)c2cnn(-c3ccccn3)c2)c1,-4,5,0,4,84*,-13
COc1ccccc1CNC(=O)CSCc1cnn(-c2ccccc2)c1-n1cccc1,0,4,-1,10,-6,x
C=CCn1c(C)cc(C)c(C#N)c1=O,-3,2,-1,2,-6,x
Cc1cccc(CCN(CC(=O)NCc2ccc(F)cc2)C(=O)c2csnn2)c1,-7,1,-1,-5,0,x
O=C(/C=C/Nc1ccc(S(=O)(=O)Nc2ncccn2)cc1)c1cccs1,5,0,0,-8,1,x
CCC(C)(C)NC(=O)C(c1cccc(OC)c1OC)N(C(=O)CCC(=O)Nc1cc(C)on1)C(C)C (centres undefined),8,-1,0,2,21*,5
COc1ccc(-c2nc3ccc(C)cn3c2Cc2ccccc2)cc1OC,x,x,x,x,-7,x
Clc1ccc(N=NN2CCOCC2)cc1,-8,1,1,-5,19*,4
SMILES,EBNA-1 inh,Keap1 Nrf2 FP,C-LANA FP,ZTA counter,eLon inh,E coli Lon conf
O=C(O)CC/C(=C\c1ccc(Cl)c([N+](=O)[O-])c1)c1nc2ccccc2s1,-2,-1,1,-1,1,x
O=Nc1c(O)ccc2cc(S(=O)(=O)O)ccc12,x,5,5,x,2,x
O=Cc1cc(N=Nc2ccccc2Cl)ccc1O,10,-1,1,14,25*,36*
O=C1c2cc(CO)cc(O)c2C(=O)c2c(O[C@@H]3OC(CO)[C@@H](O)[C@@H](O)[C@@H]3O)cccc21 (some centres undefined),-7,-4,-3,-5,6,x
Cc1cc(=O)n2c3c(c4c(cc13)c(CN(C)C)cc(=O)n4C)OC2,x,-9,-2,x,4,x
O=[n+]1c2c(n([O-])c3cc(F)c(N4CCCC4)cc31)CCC2,6,-11,38,-18,151*,190*
COc1ccc2nc(N3CCC(C)CC3)c(C#N)cc2c1,-15,1,1,-15,15*,23*
Cc1ccc2c(c1)c1c(n2CC(O)CNC(C)(C)C)CCCC1 (centres undefined),x,1,2,x,16*,10
Nc1nc(SCC(=O)c2c(N)n(C3CC3)c(=O)[nH]c2=O)n[nH]1,x,-2,0,x,-13,x
O=C(NC(=S)NCc1nc2ccccc2[nH]1)c1ccccc1F,-4,1,1,-12,-8,x
COc1ccccc1NS(=O)(=O)c1ccc(C(=O)N2CCCCCC2)cc1,x,5,-1,x,3,x
CC(C)OP(=O)(CCP(=O)(OC(C)C)OC(C)C)OC(C)C,-5,2,-1,7,17*,-81
O=C(Nc1ccc2c(c1)OCCO2)c1ccccc1F,7,1,-1,7,-9,x
O=C(OCc1ccccc1)c1cccc(-c2nnc(-c3ccccc3)o2)c1,-1,3,2,1,3,x
CCOC(=O)CNc1ccc2c(c1)OCO2,-12,22*,38,-5,65*,-4
CC1(C)CC(=O)C2=C(C1)Nc1ccccc1NC2c1ccccc1F (centres undefined),3,-1,7,3,34*,2
CN(C)C(=O)c1cccc(-c2cnc3c(NC=O)cc(-c4ccccc4Cl)cn23)c1,x,x,x,x,-14,x
O=C(COC(=O)c1cc(-c2cccc3ccccc23)nc2ccccc12)NC1CCS(=O)(=O)C1 (centres undefined),-2,-3,6,18,178*,15
O=C(Cc1c(Cl)cccc1Cl)N1CCN(S(=O)(=O)c2cccs2)CC1,x,-4,1,4,-14,x
O=C(NC1CCCCC1)c1cc(S(=O)(=O)N2CCCCC2)ccc1N1CCOCC1,x,-2,0,-4,20*,-2
NC1=Nc2cccc3cccc1c23,-2,5,2,-7,29*,17*
Nc1ccccc1C(=O)NN=Cc1cccnc1,x,x,x,x,21*,-10
CN1CC=C2C(C#N)=C(N)C(C#N)(C#N)C(Cc3ccccc3)C2C1 (centres undefined),-8,9,42,5,39*,9
O=C(Cc1ccc(S(=O)(=O)N2CCOCC2)s1)Nc1ccc2c(c1)CCC2,-8,-3,0,4,-5,x
C#CCn1c(=NC(=O)c2ccc(S(=O)(=O)N3CCc4ccccc4C3)cc2)sc2cc(S(N)(=O)=O)ccc21,15,5,2,22,0,x
